Experimental data as given in PubChem BioAssay (EPA / NIEHS).
Activity calls are given as the source filed them. Rule for the calls: active = hit-call score of the fitted dose curve at least 0.9, where 1 is the maximum; inactive = score below 0.9.

What was measured:
[1] = read-out: Interferon-gamma inducible Protein 10 (IP10), CXCL10 (gene 3627); experiment: BSK_hDFCGF_IP10: BioMAP Diversity Plus: hDFCGF Assay for Interferon-gamma inducible Protein 10 (IP10) Biomarker Activity (AID 2283053); conditions: primary human foreskin fibroblasts; actives raise or lower the signal
Method in brief: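 Primary foreskin fibroblasts, human; 24 h compound exposure; IP-10 by ELISA; bidirectional fit vs DMSO.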

[2] = read-out: Urokinase-type plasminogen activator receptor (uPAR), PLAUR (gene 5329); experiment: BSK_CASM3C_uPAR: BioMAP Diversity Plus: CASM3C Assay for Urokinase-type plasminogen activator receptor (uPAR) Biomarker Activity (AID 2283054); conditions: primary human coronary artery smooth muscle cells; actives raise or lower the signal;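 note: cell-surface uPAR protein level quantified by ELISA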
[3] = read-out: Vascular cell adhesion molecule 1 (VCAM1), VCAM1 (gene 7412); experiment: BSK_CASM3C_VCAM1: BioMAP Diversity Plus: CASM3C Assay for Vascular cell adhesion molecule 1 (VCAM1) Biomarker Activity (AID 2283055); conditions: primary human coronary artery smooth muscle cells; actives raise or lower the signal;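 note: VCAM-1 protein level quantified by ELISA on the cells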
[4] = read-out: Collagen III, COL3A1 (gene 1281); experiment: BSK_hDFCGF_CollagenIII: BioMAP Diversity Plus: hDFCGF Assay for Collagen III Biomarker Activity (AID 2283056); conditions: primary human foreskin fibroblasts; actives raise or lower the signal
Method in brief: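 Cells: human foreskin fibroblasts, primary. Dosing followed by 24 h incubation, then ELISA for collagen III. Both increases and decreases scored relative to DMSO.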

[5] = read-out: Epidermal growth factor receptor (EGFR), EGFR (gene 1956); experiment: BSK_hDFCGF_EGFR: BioMAP Diversity Plus: hDFCGF Assay for Epidermal growth factor receptor (EGFR) Biomarker Activity (AID 2283057); conditions: primary human foreskin fibroblasts; actives raise or lower the signal
Method in brief: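 hDFCGF system, primary human foreskin fibroblasts; compound 24 h; EGFR measured by ELISA; DMSO = negative control/baseline; bidirectional fitting.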

[6] = BSK_hDFCGF_Proliferation: Cell Proliferation Assessment in the BioMAP Diversity Plus: hDFCGF Assay (AID 2283059); conditions: primary human foreskin fibroblasts;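 note: curves fitted for both rise and fall of signal versus DMSO baseline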
Method in brief: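 This proliferation readout used SRB total-protein staining of human foreskin fibroblasts […], normalized to DMSO with bidirectional curve fitting.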

[7] = read-out: Macrophage colony-stimulating factor (MCSF), CSF1 (gene 1435); experiment: BSK_hDFCGF_MCSF: BioMAP Diversity Plus: hDFCGF Assay for Macrophage colony-stimulating factor (MCSF) Biomarker Activity (AID 2283060); conditions: primary human foreskin fibroblasts; actives raise or lower the signal
Method in brief: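 M-CSF levels, determined by ELISA, are taken at 24 h after dosing human skin fibroblasts. Responses in either direction are fitted with DMSO serving as the baseline.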

[8] = BSK_hDFCGF_SRB: Viability Assessment in the BioMAP Diversity Plus: hDFCGF Assay (AID 2283061); conditions: primary human foreskin fibroblasts;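 note: cells exposed to compound for 24 h before the read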
Method in brief: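 Cells were dosed with test chemical, cultured 24 h, fixed with 10% TCA, then stained with 0.1% SRB and read at 560 nm. The fibroblasts were human foreskin primary cells, and DMSO served as baseline.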

[9] = read-out: Monokine induced gamma interferon (MIG), CXCL9 (gene 4283); experiment: BSK_hDFCGF_MIG: BioMAP Diversity Plus: hDFCGF Assay for Monokine induced gamma interferon (MIG) Biomarker Activity (AID 2283063); conditions: primary human foreskin fibroblasts; actives raise or lower the signal
Method in brief: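 MIG signal, determined by ELISA, reflects 24 h chemical exposure of human skin primary fibroblasts. DMSO serves as negative control and baseline.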

[10] = read-out: Vascular cell adhesion molecule 1 (VCAM1), VCAM1 (gene 7412); experiment: BSK_hDFCGF_VCAM1: BioMAP Diversity Plus: hDFCGF Assay for Vascular cell adhesion molecule 1 (VCAM1) Biomarker Activity (AID 2283065); conditions: primary human foreskin fibroblasts; actives raise or lower the signal;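 for AC50: VCAM-1 protein level quantified by ELISA after 24 h chemical exposure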
Method in brief: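 Cells are dosed, cultured for 24 h, then VCAM-1 is quantified by ELISA; signal increases and decreases are both fitted relative to DMSO.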

[11] = read-out: Plasminogen activator inhibitor-1 (PAI1), SERPINE1 (gene 5054); experiment: BSK_hDFCGF_PAI1: BioMAP Diversity Plus: hDFCGF Assay for Plasminogen activator inhibitor-1 (PAI1) Biomarker Activity (AID 2283066); conditions: primary human foreskin fibroblasts; actives raise or lower the signal
Method in brief: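 Primary dermal fibroblasts (human foreskin), hDFCGF system; compound 24 h; PAI-1 by ELISA; bidirectional fit vs DMSO control.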

[12] = read-out: Intercellular Adhesion Molecule 1 (ICAM1), ICAM1 (gene 3383); experiment: BSK_KF3CT_ICAM1: BioMAP Diversity Plus: KF3CT Assay for Intercellular Adhesion Molecule 1 (ICAM1) Biomarker Activity (AID 2283067); conditions: primary human keratinocytes with fibroblasts; actives raise or lower the signal
Method in brief: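 Dose the keratinocyte/fibroblast co-culture, wait 24 h, measure ICAM-1 by ELISA, then fit increases or decreases against DMSO. Cytotoxicity is checked in parallel cultures by SRB total-protein staining.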

[13] = read-out: Interferon-gamma inducible Protein 10 (IP10), CXCL10 (gene 3627); experiment: BSK_KF3CT_IP10: BioMAP Diversity Plus: KF3CT Assay for Interferon-gamma inducible Protein 10 (IP10) Biomarker Activity (AID 2283068); conditions: primary human keratinocytes with fibroblasts; actives raise or lower the signal
Method in brief: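 Signal is secreted/surface IP-10 by ELISA in a human primary skin co-culture of keratinocytes and foreskin fibroblasts, taken 24 h post-dosing; DMSO served as negative control.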

[14] = BSK_KF3CT_SRB: Viability Assessment in the BioMAP Diversity Plus: KF3CT Assay (AID 2283069); conditions: primary human keratinocytes with fibroblasts;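 note: total protein by sulforhodamine B staining as a cytotoxicity measure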
Method in brief: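 Human primary keratinocyte plus foreskin fibroblast co-culture exposed to chemicals for 24 h. Total protein measured by 0.1% sulforhodamine B staining after 10% TCA fixation, read at 560 nm; bidirectional fitting versus DMSO baseline.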

[15] = read-out: TIMP metallopeptidase inhibitor 2 (TIMP2), TIMP2 (gene 7077); experiment: BSK_KF3CT_TIMP2: BioMAP Diversity Plus: KF3CT Assay for TIMP metallopeptidase inhibitor 2 (TIMP2) Biomarker Activity (AID 2283071); conditions: primary human keratinocytes with fibroblasts; actives raise or lower the signal
Method in brief: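 Cells: human keratinocytes co-cultured with foreskin fibroblasts. Treat with chemical, 24 h. Measure TIMP-2 by ELISA; fit curves bidirectionally vs DMSO baseline.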

[16] = read-out: Transforming growth factor beta 1 (TGFb1), TGFB1 (gene 7040); experiment: BSK_KF3CT_TGFb1: BioMAP Diversity Plus: KF3CT Assay for Transforming growth factor beta 1 (TGFb1) Biomarker Activity (AID 2283072); conditions: primary human keratinocytes with fibroblasts; actives raise or lower the signal
Method in brief: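 Primary human skin cells (keratinocytes, foreskin fibroblasts) were co-cultured, exposed to test chemical and sampled at 24 h. TGF-b1 levels were measured by ELISA and fitted bidirectionally relative to DMSO.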

[17] = read-out: TIMP metallopeptidase inhibitor 1 (TIMP1), TIMP1 (gene 7076); experiment: BSK_hDFCGF_TIMP1: BioMAP Diversity Plus: hDFCGF Assay for TIMP metallopeptidase inhibitor 1 (TIMP1) Biomarker Activity (AID 2283062); conditions: primary human foreskin fibroblasts; actives raise or lower the signal
Method in brief: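 Fibroblasts from human foreskin are treated with test chemical and harvested at 24 h. TIMP-1 is quantified by ELISA, and gain or loss of signal is scored against DMSO.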

[18] = read-out: Interleukin-1 alpha (IL1a), IL1A (gene 3552); experiment: BSK_KF3CT_IL1a: BioMAP Diversity Plus: KF3CT Assay for Interleukin-1 alpha (IL1a) Biomarker Activity (AID 2283070); conditions: primary human keratinocytes with fibroblasts; actives raise or lower the signal
Method in brief: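 Human keratinocyte plus foreskin fibroblast primary co-culture, sampled 24 h after chemical dosing. IL-1a measured by ELISA; responses fitted bidirectionally against DMSO baseline (negative control), so gain or loss of signal both count.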

[19] = read-out: Matrix Metallopeptidase 1 (MMP1), MMP1 (gene 4312); experiment: BSK_hDFCGF_MMP1: BioMAP Diversity Plus: hDFCGF Assay for Matrix Metallopeptidase 1 (MMP1) Biomarker Activity (AID 2283064); conditions: primary human foreskin fibroblasts; actives raise or lower the signal
Method in brief: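 Primary human foreskin fibroblasts in the hDFCGF system were dosed with test chemical, and MMP1 was measured by ELISA 24 h later. Values come from bidirectional curve fitting against the DMSO baseline.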

[20] = read-out: Interleukin-8 (IL8), CXCL8 (gene 3576); experiment: BSK_hDFCGF_IL8: BioMAP Diversity Plus: hDFCGF Assay for Interleukin-8 (IL8) Biomarker Activity (AID 2283058); conditions: primary human foreskin fibroblasts; actives raise or lower the signal
Method in brief: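 IL-8 levels from compound-treated primary human fibroblasts were read by ELISA at 24 h, with DMSO serving as baseline for bidirectional fitting.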

Measured: AC50

CC(c1ccc(O)cc1)(c1ccc(O)cc1)c1ccc(O)cc1
active: [1] 25.6 µM | [2] 6.77 µM | [3] 5.31 µM | [4] 3.78 µM | [6] 23.6 µM | [7] 16.5 µM | [8] 29.2 µM | [9] 23.8 µM | [10] 8.14 µM | [11] 20.5 µM | [12] 20 µM | [13] 22.3 µM | [14] 29.9 µM | [15] 13.1 µM | [16] 11.4 µM
inactive: [5]

Cc1cc(O)ccc1Cl
not listed: [19] | [20]
inactive: all other assays above

Sc1ccccc1
not listed: [17] | [18] | [20]
inactive: all other assays above

Clc1ccc(C(Cl)(Cl)Cl)cc1
not listed: [17] | [18] | [19] | [20]
inactive: all other assays above

C1CC2OC2CC1C1CO1 (stereo not given)
not listed: [18] | [19] | [20]
inactive: all other assays above

CC(C)(c1ccccc1)c1ccc(O)cc1
inactive: [2] | [5]
active: [1] 34.1 µM | [3] 28.6 µM | [4] 32.2 µM | [6] 29.3 µM | [7] 30.7 µM | [8] 33.8 µM | [17] 32 µM | [9] 39 µM | [10] 34.7 µM | [11] 32.2 µM | [12] 36.9 µM | [13] 35.9 µM | [14] 33.1 µM | [18] 31.2 µM | [15] 34.3 µM | [16] 34.5 µM

O=C(NC(=O)c1cc(F)c(F)cc1Cl)Nc1cc(F)ccc1N1CCC(C(=O)O)CC1
not listed: [17] | [19] | [20]
inactive: all other assays above

Cc1cc(-c2ccc(N)c(C)c2)ccc1N
not listed: [17] | [20]
inactive: all other assays above

Nn1cnnc1
not listed: [19] | [20]
inactive: all other assays above

CCC(=O)O[C@H]1CC[C@H]2[C@@H]3CCC4=CC(=O)CC[C@]4(C)[C@H]3CC[C@]12C
inactive: [2] | [3] | [5]
active: [20] 38.2 µM | [6] 30.6 µM | [7] 31.3 µM | [8] 36.1 µM | [17] 33.8 µM | [9] 36.9 µM | [19] 35.9 µM | [10] 31.4 µM | [11] 39.1 µM | [12] 37.5 µM | [13] 32.1 µM | [14] 36.3 µM | [18] 32.7 µM | [15] 30.7 µM

CN(C)CCO
not listed: [18] | [19] | [20]
inactive: all other assays above

C[C@]12CCC(=O)C=C1CC[C@@H]1[C@@H]2CC[C@@]2(C)[C@H]1CC[C@]2(C)O
not listed: [17] | [18] | [19] | [20]
inactive: all other assays above
